Inconclusive results are not listed. Activity calls are given as the source filed them. Rule for the calls, unless noted: active = hit-call score of the fitted dose curve at least 0.9, where 1 is the maximum; inactive = score below 0.9.
Tests used:
[1] = read-out: Monokine induced gamma interferon (MIG), CXCL9 (gene 4283); assay: BSK_3C_MIG: BioMAP Diversity Plus: 3C Assay for Monokine induced gamma interferon (MIG) Biomarker Activity (AID 2283021); conditions: primary human endothelial cells (HUVEC); actives raise or lower the signal;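 for AC50: MIG protein level measured by immunoassay in the treated endothelial cultures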
How it was run: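 ELISA measurement of MIG in human umbilical vein endothelial cells 24 h after treatment. Cytotoxicity tracked by SRB staining in parallel cultures; gain or loss of signal fitted relative to DMSO.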

[2] = BSK_3C_SRB: Viability Assessment in the BioMAP Diversity Plus: 3C Assay (AID 2283023); conditions: primary human endothelial cells (HUVEC);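 note: fitted both ways against DMSO so a hit may be signal rise or drop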
How it was run: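 Absorbance at 560 nm of sulforhodamine B-stained (0.1%) total protein served as a cytotoxicity readout in human umbilical vein endothelial cells, 24 h after chemical treatment. Signal was fitted bidirectionally relative to DMSO.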

[3] = read-out: Matrix Metallopeptidase 1 (MMP1), MMP1 (gene 4312); assay: BSK_BE3C_MMP1: BioMAP Diversity Plus: BE3C Assay for Matrix Metallopeptidase 1 (MMP1) Biomarker Activity (AID 2283024); conditions: primary human bronchial epithelial cells; actives raise or lower the signal
How it was run: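 ELISA measurement of MMP-1 after 24 h compound exposure of primary human bronchial epithelial cells. Changes in either direction fitted relative to DMSO; parallel SRB staining checked overt cytotoxicity.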

[4] = BSK_3C_Vis: BioMAP Diversity Plus: 3C Assay for Morphology Visualization (AID 2283025); conditions: primary human endothelial cells (HUVEC);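 note: fitted both ways so gain or loss versus DMSO counts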;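 for AC50: light microscopy image of cell morphology used as background control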
How it was run: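 Light-microscopy visualization of HUVEC cultures at 24 h post-treatment, with DMSO as baseline for bidirectional fitting.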

[5] = read-out: Pselectin, SELP (gene 6403); assay: BSK_4H_Pselectin: BioMAP Diversity Plus: 4H Assay for Pselectin Biomarker Activity (AID 2283026); conditions: primary human endothelial cells (HUVEC); actives raise or lower the signal
How it was run: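 ELISA of surface P-selectin on HUVEC, 24 h after dosing, with parallel SRB staining (0.1% after 10% TCA fixation, 560 nm) for overt cytotoxicity. Activity fitted in both directions relative to DMSO.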

[6] = BSK_4H_SRB: Viability Assessment in the BioMAP Diversity Plus: 4H Assay (AID 2283027); conditions: primary human endothelial cells (HUVEC);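 note: cells exposed to compound for 24 h before staining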;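 for AC50: curves fitted both ways versus DMSO so AC50 may be loss or gain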
How it was run: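 Cytotoxicity read-out in primary human endothelial cells: after 24 h compound exposure, cells were TCA-fixed (10%), stained with 0.1% SRB and absorbance taken at 560 nm. Values fitted in both directions relative to DMSO.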

[7] = read-out: Urokinase-type plasminogen activator receptor (uPAR), PLAUR (gene 5329); assay: BSK_4H_uPAR: BioMAP Diversity Plus: 4H Assay for Urokinase-type plasminogen activator receptor (uPAR) Biomarker Activity (AID 2283030); conditions: primary human endothelial cells (HUVEC); actives raise or lower the signal
How it was run: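 Cell-surface uPAR ELISA signal, measured 24 h after dosing human umbilical vein endothelial cells, was analyzed with bidirectional fitting relative to DMSO. Parallel SRB staining of total protein tracked overt cytotoxicity.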

[8] = read-out: Vascular endothelial growth factor receptor 2 (Homo sapiens) (UniProt P35968); assay: BSK_4H_VEGFRII: BioMAP Diversity Plus: 4H Assay for Vascular endothelial growth factor receptor 2 (VEGFR2) Biomarker Activity (AID 2283031); conditions: primary human endothelial cells (HUVEC); actives raise or lower the signal;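 for AC50: cell-surface VEGFR2 protein level quantified by ELISA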
How it was run: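 ELISA read-out of VEGFRII in primary human umbilical vein endothelium, taken 24 h after chemical treatment. Responses are expressed relative to DMSO, with bidirectional fitting.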

[9] = read-out: Human Leukocyte Antigen - DR isotype (HLADR), HLA-DRA (gene 3122); assay: BSK_BE3C_HLADR: BioMAP Diversity Plus: BE3C Assay for Human Leukocyte Antigen - DR isotype (HLADR) Biomarker Activity (AID 2283032); conditions: primary human bronchial epithelial cells; actives raise or lower the signal
How it was run: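 Cell-surface HLA-DR ELISA readout at 24 h after dosing in the BE3C primary human lung bronchial epithelial system; gain or loss of signal against DMSO, with parallel sulforhodamine B staining of total protein for overt cytotoxicity.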

[10] = read-out: Vascular cell adhesion molecule 1 (VCAM1), VCAM1 (gene 7412); assay: BSK_4H_VCAM1: BioMAP Diversity Plus: 4H Assay for Vascular cell adhesion molecule 1 (VCAM1) Biomarker Activity (AID 2283033); conditions: primary human endothelial cells (HUVEC); actives raise or lower the signal
How it was run: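 VCAM-1 ELISA read 24 h after chemical dosing of HUVEC in the BioMAP 4H system, with gain or loss of signal fitted relative to DMSO. Parallel SRB staining (560 nm) checked overt cytotoxicity.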

[11] = read-out: Interferon-gamma inducible Protein 10 (IP10), CXCL10 (gene 3627); assay: BSK_BE3C_IP10: BioMAP Diversity Plus: BE3C Assay for Interferon-gamma inducible Protein 10 (IP10) Biomarker Activity (AID 2283034); conditions: primary human bronchial epithelial cells; actives raise or lower the signal
How it was run: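 IP-10 quantified by ELISA in human primary bronchial epithelial cell cultures at 24 hours post-dosing. Gain or loss of signal fitted relative to DMSO; parallel SRB staining assessed overt cytotoxicity.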

[12] = read-out: Monokine induced gamma interferon (MIG), CXCL9 (gene 4283); assay: BSK_BE3C_MIG: BioMAP Diversity Plus: BE3C Assay for Monokine induced gamma interferon (MIG) Biomarker Activity (AID 2283035); conditions: primary human bronchial epithelial cells; actives raise or lower the signal
How it was run: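 ELISA quantified MIG after 24 h exposure of primary bronchial epithelial cultures, analysed in both directions relative to DMSO. Cytotoxicity tracked in parallel cultures by sulforhodamine B staining.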

[13] = read-out: Transforming growth factor beta 1 (TGFb1), TGFB1 (gene 7040); assay: BSK_BE3C_TGFb1: BioMAP Diversity Plus: BE3C Assay for Transforming growth factor beta 1 (TGFb1) Biomarker Activity (AID 2283036); conditions: primary human bronchial epithelial cells; actives raise or lower the signal
How it was run: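 ELISA readout of TGF-b1 from human lung bronchial epithelial primary cells, taken 24 h post-treatment. Gain or loss of signal fitted relative to DMSO baseline, with parallel SRB staining for overt cytotoxicity.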

[14] = read-out: Plasminogen activator inhibitor-1 (PAI1), SERPINE1 (gene 5054); assay: BSK_BE3C_PAI1: BioMAP Diversity Plus: BE3C Assay for Plasminogen activator inhibitor-1 (PAI1) Biomarker Activity (AID 2283037); conditions: primary human bronchial epithelial cells; actives raise or lower the signal
How it was run: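 PAI-1 was measured by ELISA in human primary bronchial epithelial cultures 24 h after chemical dosing, with cytotoxicity checked by SRB total-protein staining in parallel cultures. Activity was fitted in both directions relative to DMSO.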

[15] = read-out: urokinase plasminogen activator (uPA), PLAU (gene 5328); assay: BSK_BE3C_uPA: BioMAP Diversity Plus: BE3C Assay for urokinase plasminogen activator (uPA) Biomarker Activity (AID 2283038); conditions: primary human bronchial epithelial cells; actives raise or lower the signal
How it was run: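 Bronchial epithelial cells (human, primary); chemical 24 h; uPA by ELISA; bidirectional fit vs DMSO. SRB (0.1%, after 10% TCA fixation, 560 nm) in parallel cultures for cytotoxicity.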

[16] = read-out: Urokinase-type plasminogen activator receptor (uPAR), PLAUR (gene 5329); assay: BSK_BE3C_uPAR: BioMAP Diversity Plus: BE3C Assay for Urokinase-type plasminogen activator receptor (uPAR) Biomarker Activity (AID 2283039); conditions: primary human bronchial epithelial cells; actives raise or lower the signal
How it was run: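 uPAR levels were measured by ELISA after 24 h compound treatment of primary human bronchial epithelial cells, fitted in both directions relative to DMSO. Parallel SRB staining served as the cytotoxicity read-out.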

[17] = read-out: Interleukin-6 (IL6), IL6 (gene 3569); assay: BSK_CASM3C_IL6: BioMAP Diversity Plus: CASM3C Assay for Interleukin-6 (IL6) Biomarker Activity for (AID 2283040); conditions: primary human coronary artery smooth muscle cells; actives raise or lower the signal
[18] = biological target: human Vitamin D Receptor (VDR), VDR (gene 7421) (UniProt P11473); assay: ATG_VDR_TRANS: Attagene TRANS-FACTORIAL HepG2 Assay for human Vitamin D Receptor (VDR) (AID 2283022; active = hit-call score of the fitted dose curve at least 0.9, where 1 is the maximum)
Chain of human Vitamin D Receptor (VDR), VDR (gene 7421) (P11473 whole entry, looked up, the tested form may be a part): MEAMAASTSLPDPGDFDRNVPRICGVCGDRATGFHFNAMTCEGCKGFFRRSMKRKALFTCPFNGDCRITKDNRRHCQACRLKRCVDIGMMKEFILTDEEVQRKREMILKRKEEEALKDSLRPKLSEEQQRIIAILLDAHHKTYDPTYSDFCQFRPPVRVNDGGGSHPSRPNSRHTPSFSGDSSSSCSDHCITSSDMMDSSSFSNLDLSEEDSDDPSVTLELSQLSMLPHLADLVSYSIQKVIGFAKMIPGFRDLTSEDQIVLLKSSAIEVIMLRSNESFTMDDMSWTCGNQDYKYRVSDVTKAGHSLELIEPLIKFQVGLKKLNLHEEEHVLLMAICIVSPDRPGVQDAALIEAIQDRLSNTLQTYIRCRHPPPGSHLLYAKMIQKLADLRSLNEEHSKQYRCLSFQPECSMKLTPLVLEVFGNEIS
How it was run: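 Steps: transfect HepG2 with GAL4-UAS-driven reporter constructs; dose compounds 24 h; isolate RNA, reverse-transcribe, PCR-amplify with 6-FAM-labelled primer extension and HpaI digestion; quantify fragments by capillary electrophoresis relative to DMSO.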

[19] = BSK_BE3C_SRB: Viability Assessment in the BioMAP Diversity Plus: BE3C Assay (AID 2283028); conditions: primary human bronchial epithelial cells;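 for AC50: fitted both ways so AC50 may mark signal gain or loss versus DMSO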
How it was run: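 Cells (human bronchial epithelial, primary) are treated with chemicals, and after 24 h the parallel cultures are fixed in 10% TCA. These are then stained with 0.1% SRB and read at 560 nm. Gain or loss of signal is fitted relative to DMSO.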

[20] = read-out: Thrombomodulin, THBD (gene 7056); assay: BSK_3C_Thrombomodulin: BioMAP Diversity Plus: 3C Assay for Thrombomodulin Biomarker Activity (AID 2283029); conditions: primary human endothelial cells (HUVEC); actives raise or lower the signal
How it was run: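 ELISA measurement of thrombomodulin on HUVEC surface 24 h after chemical dosing; activity fitted in both directions relative to DMSO vehicle.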

Measured: AC50

C=C(C)[C@H]1CC=C(C)C(=O)C1
inactive: [1] | [2] | [3] | [4] | [5] | [6] | [7] | [8] | [9] | [10] | [11] | [12] | [13] | [14] | [15] | [16] | [17]

c1ccc(Oc2ccccc2)cc1
inactive: [1] | [18] | [3] | [7] | [8] | [9] | [11] | [12] | [13] | [14] | [15] | [16] | [17]
active: [2] 30 µM | [4] 37.8 µM | [5] 30.8 µM | [6] 31.3 µM | [10] 28.8 µM

C=C(C)C(=O)OCCOCCOCCOC(=O)C(=C)C
inactive: [1] | [2] | [3] | [4] | [5] | [6] | [19] | [7] | [8] | [10] | [11] | [12] | [13] | [14] | [15] | [16] | [17]
active: [9] 3.97 µM

CC(=O)C1(C)CC2=C(CCCC2(C)C)CC1C (stereo not drawn)
active: [1] 20 µM | [2] 8.86 µM | [3] 27.5 µM | [4] 8.8 µM | [5] 5.95 µM | [6] 6.99 µM | [19] 27.1 µM | [7] 5.19 µM | [8] 5.33 µM | [9] 13.8 µM | [10] 9.63 µM | [11] 25.6 µM | [12] 34.9 µM | [13] 12.8 µM | [14] 20 µM | [15] 20 µM | [16] 20 µM | [17] 14 µM

CCC(C)c1cc([N+](=O)[O-])cc([N+](=O)[O-])c1OC(=O)OC(C)C (stereo not drawn)
active: [1] 33.2 µM | [2] 14.1 µM | [3] 35.1 µM | [4] 12 µM | [5] 9.75 µM | [6] 13.9 µM | [7] 13 µM | [8] 9.93 µM | [9] 15.3 µM | [10] 8.04 µM | [11] 11 µM | [12] 33 µM | [13] 13.6 µM | [14] 20 µM | [15] 33.7 µM | [16] 35 µM | [17] 34.1 µM

CC(C)(C)CC(C)(C)c1ccc(OCCOCC[N+](C)(C)Cc2ccccc2)cc1
inactive: [18] | [13]
active: [1] 8.17 µM | [2] 4.62 µM | [3] 6.86 µM | [4] 9.69 µM | [5] 5 µM | [6] 5.82 µM | [7] 4.64 µM | [9] 7.59 µM | [10] 7.35 µM | [11] 8.05 µM | [12] 8.97 µM | [14] 0.992 µM | [15] 5 µM | [16] 3.16 µM | [17] 8 µM

CC(=O)c1c(C)c([N+](=O)[O-])c(C(C)(C)C)c([N+](=O)[O-])c1C
inactive: [1] | [2] | [3] | [4] | [5] | [6] | [7] | [8] | [9] | [10] | [11] | [12] | [13] | [14] | [15] | [16] | [17]

CC=Cc1ccc(OCC)c(O)c1
inactive: [1] | [18] | [2] | [3] | [4] | [5] | [6] | [7] | [8] | [9] | [10] | [11] | [12] | [13] | [14] | [15] | [16] | [17]

CS(=O)(=O)c1ccc(C2=C(c3ccccc3)C(=O)OC2)cc1
inactive: [1] | [2] | [3] | [4] | [5] | [6] | [20] | [7] | [8] | [9] | [10] | [11] | [12] | [13] | [14] | [15] | [16] | [17]

COc1ccc(CCN2CCC(Nc3nc4ccccc4n3Cc3ccc(F)cc3)CC2)cc1
active: [2] 2.41 µM | [4] 0.743 µM | [6] 2.49 µM | [7] 0.992 µM | [9] 7.88 µM | [10] 0.0041 µM
inactive: [1] | [3] | [5] | [8] | [11] | [12] | [13] | [14] | [15] | [16] | [17]

CCCC(C)C(O)CC (stereo not drawn)
inactive: [18]

O=C(O)CNc1ccccc1
inactive: [18]

C=CCN(CC=C)CC=C
inactive: [18]

CC(C)OCCO
inactive: [18]

O=CN1CCOCC1
inactive: [1] | [2] | [3] | [5] | [6] | [7] | [8] | [9] | [10] | [11] | [12] | [14] | [15] | [16] | [17]

COC(=O)Nc1ccc(Cl)c(Cl)c1
inactive: [18]

CC(C)c1ccccc1O
inactive: [18]

COc1ccc(OC)c(N=Nc2c(O)ccc3ccccc23)c1
inactive: [1] | [2] | [3] | [6] | [7] | [8] | [12] | [13] | [14] | [15] | [17]
active: [4] 13 µM | [5] 5.42 µM | [9] 3.41 µM | [10] 20 µM | [11] 6.72 µM | [16] 5.41 µM
